Test results from the supplement of paper PMC12350171.
Structures can show the parent of a compound that is named as a salt. Values without a mark were called inactive.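 The calls were made as follows: active = normalised median growth AUC below 0.1 of DMSO control; inactive = AUC 0.1 or higher.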

Each compound was assayed on P. vulgatus RND KO (assay: growth AUC normalised to DMSO control (median) (fraction of control); higher = less growth inhibition, active = hit call of the paper). Details: 20 µM.
How it was run: (§1)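 Each strain went through two overnight passages under anaerobic conditions before growth in mGAM in 96-well plates, starting at OD578 0.01, with each compound from the approved-drug library at 20 μM and 1% DMSO. Inside an anaerobic incubator, OD578 was recorded every hour for 24 h. Growth curves were cut off at entry into stationary phase, and the area under the curve was calculated by the trapezoidal rule and normalised to vehicle wells on the same plate. Reported values are medians of three biological replicates.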
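Also: active when median AUC fell below 0.1.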

| Compound | growth AUC normalised to DMSO control |
| --- | --- |
| Nc1nc(=O)n([C@@H]2CS[C@H](CO)O2)cc1F [(-) Emtricitabine] | 0.983 |
| CC(C(=O)O)c1ccc(C(=O)c2cccs2)cc1 (configuration not stated) [Suprofen] | 1.01 |
| OCCN1CCN(CCCN2c3ccccc3C=Cc3ccccc32)CC1 [Opipramol dihydrochloride] | 1.01 |
| c1ccc(CC2=NCCN2)cc1 [Tolazoline hydrochloride] | 1.02 |
| CC=C(C)C(=O)OC1C(OC(C)=O)C2(CO)C(O)CC3(C)C(=CCC4C5(C)CCC(OC6OC(C(=O)O)C(OC7OC(CO)C(O)C(O)C7O)C(O)C6OC6OC(CO)C(O)C(O)C6O)C(C)(CO)C5CCC43C)C2CC1(C)C (stereo not drawn) [Beta-Escin] | 0.998 |
| N=C(N)N/N=C/c1c(Cl)cccc1Cl [Guanabenz acetate] | 0.983 |
| CCN1CCC[C@H]1CNC(=O)c1c(OC)ccc(Br)c1OC [Remoxipride hydrochloride] | 1.03 |
| C/C=C(/C(=C/C)c1ccc(O)cc1)c1ccc(O)cc1 [Dienestrol] | 0.015 (active) |

What follows are compounds tested on P. vulgatus WT in the same assay as above. Details: 20 µM.
How it was run: as §1

| Compound | growth AUC normalised to DMSO control |
| --- | --- |
| CN(C)CCOC(c1ccccc1)c1ccccc1 [Diphenhydramine hydrochloride] | 1 |
| COC(=O)C1=C(C#N)NC(C)=C(C(=O)OC(C)C)C1c1cccc([N+](=O)[O-])c1 (configuration not stated) [Nilvadipine] | 1.12 |
| Nc1nc2n[nH]nc2c(=O)[nH]1 [Azaguanine-8] | 0.999 |
| CCN(CC)CCOC(=O)C(Cc1cccc2ccccc12)CC1CCCO1 (configuration not stated) [Nafronyl oxalate] | 0.989 |
| O=c1n(CCCN2CCN(c3cccc(Cl)c3)CC2)nc2ccccn12 [Trazodone hydrochloride] | 1.01 |
| CCCOc1ccc(C(=O)OCCN(CC)CC)cc1N [Proparacaine hydrochloride] | 1.05 |
| CN1CCCN(C(c2ccccc2)c2ccc(Cl)cc2)CC1 (configuration not stated) [Homochlorcyclizine dihydrochloride] | 0.984 |
| CCCCOC(=O)c1ccc(N)cc1 [Butamben] | 1.03 |
| OC(CCN1CCCCC1)(c1ccccc1)c1ccccc1 [Pridinol methanesulfonate salt] | 0.953 |
| CCCNC(C)C(=O)Nc1ccccc1C (configuration not stated) [Prilocaine hydrochloride] | 1 |
| COc1cccc2c1C(=O)c1c(O)c3c(c(O)c1C2=O)C[C@@](O)(C(=O)CO)C[C@@H]3O[C@H]1C[C@H](N)[C@H](O)[C@H](C)O1 [Doxorubicin hydrochloride] | 0.966 |
| CCC(=O)OCC(=O)[C@@]1(OC(=O)CC)[C@H](C)C[C@H]2[C@H]3[C@H]([C@@H](O)C[C@@]21C)[C@@]1(C)C=CC(=O)C=C1C[C@H]3Cl [Alclometasone dipropionate] | 1.04 |
| Nc1nc(N)nc(-c2cc(Cl)ccc2Cl)n1 [Irsogladine maleate] | 0.977 |
| CC(C)(C)NCC(O)c1ccc(O)c(CO)c1 (configuration not stated) [Salbutamol] | 0.956 |
| C[C@H](CCC(=O)O)[C@H]1CC[C@H]2[C@@H]3[C@@H](O)C[C@@H]4C[C@H](O)CC[C@]4(C)[C@H]3CC[C@]12C [Urosiol] | 1.02 |
| OCCN1C[C@H](O)[C@@H](O)[C@H](O)[C@H]1CO [Miglitol] | 0.995 |
| CCCC(CCC)C(=O)O [Valproic acid] | 1.07 |
| CCOC(=O)c1ccc(N)cc1 [Benzocaine] | 1.07 |
| CCSc1ccc2c(c1)N(CCCN1CCN(C)CC1)c1ccccc1S2 [Thiethylperazine maleate] | 1 |
| COC(=O)Nc1nc2cc(C(=O)c3ccc(F)cc3)ccc2[nH]1 [Flubendazol] | 1.07 |
| O=C(Cn1ccnc1[N+](=O)[O-])NCCO [Etanidazole] | 1.01 |
| Cc1cccc(N(C)C(=S)Oc2ccc3ccccc3c2)c1 [Tolnaftate] | 1.04 |
| CCC(C)n1ncn(-c2ccc(N3CCN(c4ccc(OCC5COC(Cn6cncn6)(c6ccc(Cl)cc6Cl)O5)cc4)CC3)cc2)c1=O (configuration not stated) [Itraconazole] | 1.1 |
| C[C@]12C[C@H](O)[C@H]3[C@@H](CCC4=CC(=O)CC[C@@]43C)[C@@H]1CC[C@@H]2C(=O)CO [Corticosterone] | 1.01 |
